The target in test [1] is Glutathione peroxidase 1 (Homo sapiens) (UniProt P07203). Briefly: Primary qHTS Assay for Inhibitors of Recombinant Selenoprotein Glutathione Peroxidase 1 (GPX1) (AID 1845191). Also: nearly all actives have a fitted effect of over 65% in size. Also: potency is read from the fitted curve at half-maximal effect. As to activity, negative = inhibition: % is scaled to controls: 0 for no effect and ±100 for the full control effect. Put shortly: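 NADPH consumption tracked by fluorescence at 340/450 nm between t=0 and t=15 min, room temperature. Final mix: 10 nM GPX1, 100 nM glutathione reductase, 1 mM GSH, 0.5 mM NADPH, 0.5 mM cumene hydroperoxide, 0.01% BSA; 30 min compound–enzyme preincubation.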
Glutathione peroxidase 1 (Homo sapiens), sequence (P07203 whole entry, looked up): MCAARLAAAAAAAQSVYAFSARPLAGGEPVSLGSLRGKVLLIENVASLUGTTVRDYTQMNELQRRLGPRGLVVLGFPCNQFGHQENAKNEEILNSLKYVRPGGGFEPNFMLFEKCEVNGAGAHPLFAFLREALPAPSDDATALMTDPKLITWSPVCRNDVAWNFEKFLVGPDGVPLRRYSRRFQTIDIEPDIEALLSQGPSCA

For test [2], the target named is Phospholipid hydroperoxide glutathione peroxidase GPX4 (Homo sapiens) (UniProt P36969). Briefly: Primary qHTS Assay for Inhibitors of Recombinant Selenoprotein Glutathione Peroxidase 4 (GPX4) (AID 1845192). Also: nearly all actives have a fitted effect of over 65% in size. Also: potency is read from the fitted curve at half-maximal effect. As to activity change, negative = inhibition: series mostly up to about 50 µM; % is scaled to controls: 0 for no effect and ±100 for the full control effect. The method, boiled down:
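NADPH consumption followed by fluorescence at 340/450 nm, t=0 and after 15 min at room temperature. Reaction started with cumene hydroperoxide (0.5 mM final) after 30 min compound–GPX4 preincubation; final 200 nM GPX4, 100 nM GR, 1 mM GSH, 0.5 mM NADPH.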

Test [3] has as its target Luciferin 4-monooxygenase (Photinus pyralis) (UniProt P08659). Briefly: Primary firefly luciferase (FLuc) qHTS assay for identification of artifact compounds. (AID 1845220). Also: nearly all actives have a fitted effect of over 60% in size.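 As to activity change, negative = inhibition: series mostly up to about 54 µM; plate controls were DMSO vehicle for no effect and no enzyme for full effect.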 Put shortly: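 Cell-free, 1536-well qHTS. Buffer pH 7.6 with 0.01% Tween-20 and 0.05% BSA; 10 uM D-luciferin, 10 uM ATP; 10 nM P. pyralis luciferase; luminescence after 5 min.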
Test [4] is described as follows: Primary fluorescence-based thiol-reactive (MSTI) qHTS assay for identification of artifact compounds. (AID 1845221). Also: nearly all actives have a fitted effect of over 65% in size. Also: potency is read from the fitted curve at half-maximal effect.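 As to activity change, negative = thiol reactive: series mostly up to about 54 µM; thiol-reactive compounds lower the probe fluorescence signal.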 Put shortly:
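Probe: MSTI 4 uM, PBS pH 7.4, 2% DMSO. Incubation 1 h, RT, light-protected. Readout fluorescence 525/598 nm.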

Test [5] relates to Nanoluciferase (engineered Oplophorus gracilirostris luciferase). Briefly: Primary Nanoluciferase (NLuc) qHTS assay for identification of artifact compounds. (AID 1845222).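 Also: series mostly up to about 54 µM; 0% = DMSO and -100% = no enzyme.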 Put shortly:
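Compounds are pinned into diluted (1:55) conditioned medium of NLuc-expressing S16 cells and held 15 min at room temperature protected from light. Nano-Glo substrate follows, and luminescence is read 5 min later.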

Each structure is given as a SMILES string. Unmarked numbers belong to inactive results. Inconclusive results are not listed. Active and inactive are the calls of the source. Calls follow the shape of the dose curve; as a rule, active = well fitted curve in the direction sought with a large enough effect; inconclusive = small, poorly fitted or top-dose-only effect, or another doubt; inactive = no such curve, though single readings can be large; an effect the other way counts as inactive or inconclusive.

Phospholipid hydroperoxide glutathione peroxidase GPX4 (Homo sapiens), sequence (P36969 whole entry, looked up): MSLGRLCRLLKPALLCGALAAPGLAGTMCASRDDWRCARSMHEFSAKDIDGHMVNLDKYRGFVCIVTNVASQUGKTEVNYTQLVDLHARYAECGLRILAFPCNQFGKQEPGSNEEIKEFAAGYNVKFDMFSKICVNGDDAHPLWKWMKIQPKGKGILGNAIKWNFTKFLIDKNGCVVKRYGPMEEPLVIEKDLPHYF

Turning to `CCOc1ccc2nc(SCCN3CCOCC3)[nH]c2c1`, the Potency entry in test [1], in test [2], in test [3], in test [4] and in test [5] was “inactive” throughout.
Turning to `CC1(C)CCC2(C(=O)OC3OCC(O)C(O)C3O)CCC3(C)C(=CCC4C5(C)CC(O)C(OC6OC(COC7OCC(O)C(O)C7O)C(O)C(O)C6O)C(C)(C)C5CCC43C)C2C1` (stereo not given), the Potency result in test [1] and in test [2] was “inactive” throughout. Further, the outcome in test [3] is “inactive [at 11.6 µM]”. The activity change, negative = thiol reactive in test [4] is -15.2% [at 11.5 µM]. For the same molecule, in test [5], the activity, negative = inhibition was 0.507% [at 11.6 µM].
On to `CC(=O)OCC1(O)CCC2C(COC3OC(CO)C(O)C(O)C3OC(=O)/C=C/c3ccc(O)cc3)=COC(OC(=O)CC(C)C)C21` (stereo not given), for which the Potency result in test [1], in test [2], in test [3], in test [4] and in test [5] was “inactive” each time.
Consider `C/C=C/C=C/C=C/C(=O)OC1C=C(C=O)C(O)(C(=O)O)C2(C)CCCC(C)(C)C12` (stereo not given), for which the Potency result in test [1], in test [2], in test [3] and in test [5] was “inactive” throughout. The Potency in test [4] is 5.82 µM (active).
As for `C#CCN(Cc1cc2c(=O)n(C)c(CN3CCN(C)CC3)nc2cc1Cl)c1ccc(C(=O)NCc2cccnc2)cc1`, the Potency result in test [1], in test [2], in test [3], in test [4] and in test [5] was “inactive” each time.
Regarding `CC1(C)CC[C@]2(C(=O)O[C@@H]3O[C@H](CO[C@@H]4O[C@H](CO)[C@@H](O)[C@H](O)[C@H]4O[C@@H]4O[C@H](CO)[C@H](O)[C@H](O)[C@H]4O)[C@@H](O)[C@H](O[C@@H]4O[C@H](CO)[C@@H](O)[C@H](O)[C@H]4O)[C@H]3O)CC[C@]3(C)C(=CCC4[C@@]5(C)CC[C@H](O[C@@H]6OC[C@@H](O)[C@H](O)[C@H]6O)[C@@](C)(C(=O)O)C5CC[C@]43C)[C@@H]2C1` (stereo not given in full), the outcome in test [1] is “inactive [at 9.52 µM]”; in test [2] it was “inactive [at 9.73 µM]”. Moreover, the activity change, negative = inhibition in test [3] was 3.08% [at 11.6 µM]. Further, the activity change, negative = thiol reactive in test [4] was 79.6% [at 11.5 µM]. For the same molecule, in test [5], the activity, negative = inhibition is 0.986% [at 11.6 µM].
`CC(=O)O[C@H]1[C@@H](O)[C@H](O[C@H]2[C@@H]3C=CO[C@@H](O[C@H]4O[C@@H](CO)[C@H](O)[C@@H](O)[C@@H]4O)[C@@H]3[C@@]3(CO)O[C@@H]23)O[C@@H](C)[C@@H]1OC(=O)/C=C/c1ccccc1`: the Potency result in test [1], in test [2], in test [3] and in test [5] was “inactive” each time. For the same molecule, the Potency in test [4] was 7.93 µM (active).
On to `COC(=O)/C=C/C12COC(C)(C)C1C(O)C(OC(C)=O)C1(C)C2CCC2(C)C(c3ccoc3)OC(=O)C3OC321` (stereo not given), for which the Potency result in test [1], in test [2], in test [3], in test [4] and in test [5] was “inactive” throughout.
Take `C=C1CCC2C(C)(C(=O)O)CCCC2(C)C1CCC(C)CC(=O)O` (stereo not given): the Potency result in test [1], in test [2], in test [3], in test [4] and in test [5] was “inactive” throughout.
Consider `CC1CCC2(C=O)C(CO)=CCCC2C1(C)CC(=O)O` (stereo not given), for which the Potency entry in test [1], in test [2], in test [3] and in test [5] was “inactive” in each case. Further, the Potency in test [4] is 3.36 µM (active).
With `COc1ccc(CN2C(=O)C(=O)c3cc(S(=O)(=O)N4CCC[C@H]4COc4cccnc4)ccc32)cc1`, the Potency in test [1] was 22.7 µM (active); in test [2], 25.5 µM (active). In addition, the Potency entry in test [3], in test [4] and in test [5] was “inactive” each time.
As for `C[C@@H]1O[C@@H](O[C@H]2[C@H](O)[C@@H](O[C@@H]3O[C@H](CO)[C@@H](O)[C@H](O[C@@H]4O[C@H](CO)[C@@H](O)[C@H](O)[C@H]4O)[C@H]3O)[C@H](O[C@H]3CC[C@@]4(C)C(=CC[C@@H]5C4CC[C@@]4(C)C5C[C@@H]5OC6(CC[C@@](C)(CO[C@@H]7O[C@H](CO)[C@@H](O)[C@H](O)[C@H]7O)O6)[C@@H](C)[C@@H]54)C3)O[C@@H]2CO)[C@H](O)[C@H](O)[C@H]1OC1OC(CO)C(O)C(O)C1O` (stereo not given in full), the values for the activity, negative = inhibition in test [1] and in test [5] were 1.32% [at 9.52 µM] and 1.98% [at 11.6 µM], respectively. The outcome in test [2] is “inactive [at 9.73 µM]”. In test [3], the activity change, negative = inhibition is 2.07% [at 11.6 µM]. In addition, in test [4], the activity change, negative = thiol reactive was 23.9% [at 11.5 µM].
In the case of `O=C(CCc1ccccc1)N1CCC(O)(Cn2cnc3cc(Cl)ccc3c2=O)CC1`, the Potency result in test [1], in test [2], in test [3], in test [4] and in test [5] was “inactive” in each case.
Consider `CCNCc1nc2c(N)nc3ccccc3c2n1CC(C)(C)O`, for which the Potency entry in test [1], in test [2], in test [3], in test [4] and in test [5] was “inactive” each time.
Take `CCC(C)C(=O)O[C@H]1CCC=C2C=C[C@H](C)[C@H](CC[C@@H](O)C[C@@H](O)CC(=O)O)[C@H]21` (stereo not given in full): the Potency entry in test [1], in test [2], in test [3], in test [4] and in test [5] was “inactive” in each case.
Take `C=C1CCC2C(C(C)(C)O)CCC2(C)CC(O)C(=C)CCC1O` (stereo not given): the Potency result in test [1], in test [2], in test [3], in test [4] and in test [5] was “inactive” in each case.
`COc1cc(C)c(C(=O)Oc2cc(C)c(C(=O)Oc3cc(C)c(C(=O)NC(C)C(=O)O)c(O)c3)c(O[C@@H]3O[C@H](CO)[C@@H](O)[C@H](O)[C@H]3OC(C)=O)c2)c(OC)c1` (stereo not given in full): the Potency result in test [1], in test [2], in test [3], in test [4] and in test [5] was “inactive” in each case.

For the origin of these results see PubChem BioAssay (NCATS).
